Consider 62 molecules from PubChem BioAssay AID651955 (The Scripps Research Institute Molecular Screening Center, 2012).

About 40 (2%) of roughly 2,400 compounds were called active. A selection follows. Unmarked numbers belong to inactive results. No stated cut-off is given here; in the data, active means activation above about 37%; inactive means the rest.

Sequence of Trace amine-associated receptor 1 (Homo sapiens) (Q96RJ0 whole entry, looked up): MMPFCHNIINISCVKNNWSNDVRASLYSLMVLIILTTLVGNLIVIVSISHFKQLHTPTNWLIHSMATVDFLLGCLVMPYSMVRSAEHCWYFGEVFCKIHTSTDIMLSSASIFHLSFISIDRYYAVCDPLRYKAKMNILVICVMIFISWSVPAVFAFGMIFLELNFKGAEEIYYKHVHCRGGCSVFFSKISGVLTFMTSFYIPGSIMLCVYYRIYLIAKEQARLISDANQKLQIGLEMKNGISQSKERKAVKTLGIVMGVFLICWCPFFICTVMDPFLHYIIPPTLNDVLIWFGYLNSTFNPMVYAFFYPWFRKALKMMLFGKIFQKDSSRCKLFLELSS

This assay addresses Trace amine-associated receptor 1 (Homo sapiens) (UniProt Q96RJ0). The assay can be described thus: TAAR1 activation by candidate antagonists – cell-based, fluorescence, counter-screen for TAAR1 antagonist project (AID 651955).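 Further: CHO cells stably expressing TAAR1 with calcium dye readout; 0% = DMSO vehicle and 100% = full agonist response.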 Conditions: hTAAR1 cell line, agonist mode, at 3 µM, active compounds read high.
In the case of `CCN1CCc2c(C#N)c(NCc3ccccc3)nc(NCCO)c2C1`, the activation is 8.1%. As for `CC(=O)n1cc([C@H]2C=C(C(=O)N3CCOCC3)O[C@@H](OCc3ccc(CO)cc3)C2)c2ccccc21`, the activation is 9.37%. Next, `Clc1ccc(Nc2ncnc3c2nnn3Cc2ccccc2)cc1`: 6.12%; `CCNS(=O)(=O)c1ccc(CCC(=O)N2CCN(c3cc(Cl)ccc3C)CC2)cc1`: 17.4%; `Cc1ccc2cccc(OCCCOc3ccccc3CO)c2n1`: 11.3%. Next, `COc1ccc(CC(=O)Nc2c(C(N)=O)oc3ccccc23)cc1`: 6.71%; `COc1ccc(-c2cc(C(=O)N(C)Cc3ccc(OC)c(OC)c3OC)c3ccccc3n2)cc1OC`: 8.62%. Consider `Cc1nn(-c2ccccc2)c(C)c1NC(=O)COC(=O)c1cc(Cl)ccc1O`, for which the activation is 10.5%.

For `CC(C)N(Cc1ccccc1)C(=O)COC(=O)c1ccccc1SCC(=O)N1CCCC1`, the activation was 10.5%. Take `COc1ccc(NC(=O)C2CCCN(S(=O)(=O)c3cccc4cccnc34)C2)cc1OC` (configuration not stated): the activation was 5.06%.

As for `COc1ccc(/C=C/C(=O)Nc2ccc(C34CC5CC(CC(O)(C5)C3)C4)cc2)cc1OC`, the activation was 11.1%.

`C=CCC[C@@H](Cc1ccc(F)cc1)C(=O)O[C@H](CNC(=O)[C@H](CC=C)CC(=O)N(CCO)Cc1ccccc1)c1ccccc1`: the activation was 2.53%.

For the molecule `COc1ccc(-c2nn(-c3ccccc3)cc2C(=O)Nc2nccs2)cc1OC`, the activation is 7.13%. Regarding `COc1ccc(C(=O)Nc2ccccc2C(=O)N/N=C/c2ccc(O)c(OC)c2)cc1`, the activation was 8.37%. Take `Cc1ccc(-n2c(C)cc(/C=N\NC(=O)CC(=O)NC(C)C)c2C)cc1`: the activation was 16.1%.

`COc1cc(OC)cc(C(=O)OCC(=O)Nc2sccc2C(N)=O)c1`: the activation was 16.7%. On to `O=S1(=O)c2c(cccc2N2CCCCC2)O[C@H](COCc2ccccc2)CN1C1CC1`, for which the activation is 0.58%. Regarding `COc1ccc(C(=O)Nc2cccc(NC(=O)c3ccc(OC)cc3OC)n2)c(OC)c1`, the activation is 6.39%.

As to `N#Cc1cccc(NC(=O)COC(=O)c2ccccc2C(=O)c2ccc(Cl)c([N+](=O)[O-])c2)c1`, the activation is 3.29%. Take `C[C@H](O)[C@@H]1C(=O)N2CCc3c([nH]c4c(-c5ccc6c(c5)OCO6)cccc34)[C@@H]2C[C@@H]1N(C)C(=O)c1ccco1`: the activation was 7.7%.

On to `COc1cc(SC#N)ccc1N=Cc1c(C)[nH]n(-c2ccc(C)cc2)c1=O`, for which the activation was 1.06%. Next, `COC(=O)C1=C(C)N(Cc2ccc(F)cc2)C(=S)NC1c1cccc(Cl)c1` (configuration not stated): 3.48%; `O=C(Nc1ccccc1-c1nnn(CC(=O)N2CCN(c3ccccc3)CC2)n1)c1cccs1`: 6.9%.

Consider `Cc1ccc(SCc2c(C(=O)N/N=C/c3cccnc3)nnn2-c2nonc2N)cc1`, for which the activation was 17.1%. For `Cc1ccc2c(c1)N(CC(=O)NCCc1ccc(Cl)cc1)C(=O)c1cccnc1O2`, the activation was 5.11%.

For the molecule `COc1ccc(C2=NOC(Cn3nc(C(=O)NCc4ccc5c(c4)OCO5)cc3-c3ccccc3)C2)cc1` (configuration not stated), the activation is 6.17%. With `CSCCC(NC(=O)COc1ccccc1)C(=O)OCCOc1ccc(Br)cc1` (configuration not stated), the activation is 4.8%.

Consider `O=C(NCc1ccc2c(c1)OCO2)c1c(-c2ccsc2)sc2ccccc12`, for which the activation is -1.93%. As to `O=C(CN1CCCSc2ccccc21)N1CCN(S(=O)(=O)c2cccc(F)c2)CC1`, the activation was 6.06%. With `COc1ccc(N(CC(=O)N/N=C/c2cccs2)S(=O)(=O)c2ccc(OC)c(OC)c2)cc1`, the activation is 11.5%. Turning to `O=C(NCC1CCCO1)c1cc2c([nH]c3ccccc32)c(-c2ccc(F)cc2)n1` (configuration not stated), the activation is 3.66%. On to `CCC(=O)Oc1cccc(C(=O)Nc2ccc(-c3nnc(-c4ccco4)o3)cc2)c1`, for which the activation was 3.83%. `O=C(Nc1ccc(-c2nnc(-c3ccccc3)o2)cc1)c1ccc(Br)o1`: the activation is -1.1%. Next, `O=c1[nH]c(CSc2ncc(-c3ccc(F)cc3)n2Cc2ccco2)nc2ccccc12`: 17.5%; `CC/C(=N/Nc1ccccc1)c1cnnc(SC)n1`: -4.06%; `Cn1c2ccccc2c(=O)c2c(=O)n(Cc3ccco3)c(COc3ccccc3)nc21`: 39.4% (active). Next, `COc1ccc(S(=O)(=O)N(CC(=O)NCc2ccco2)c2ccc(F)cc2)cc1`: 7.31%; `O=C(COC(=O)CCCSc1nc2ccccc2[nH]1)Nc1ccc(Oc2ccccc2)cc1`: 9.65%.

Consider `CNC(=O)c1ccsc1NC(=O)c1ccc(S(=O)(=O)N2CCc3ccccc32)cc1`, for which the activation is 6.5%. As for `O=C(OCC(=O)N(CCc1ccccc1)Cc1ccccc1)c1ccccc1[N+](=O)[O-]`, the activation was 7.56%. `COC(=O)c1sccc1NC(=O)c1cc(OC)c(OC)c(OC)c1`: the activation is 6.39%. `O=C(NCCN1CCOCC1)c1ccccc1N1C(=O)[C@@H]2Cc3c([nH]c4ccccc34)C(c3cccc(Cl)c3)N2C1=O` (some centres not stated): the activation is 5.75%. Consider `CC(=O)N1CCN(C(=O)c2cc(-c3ccc(Cl)s3)nc3ccccc23)CC1`, for which the activation is 13%.

Turning to `COc1ccc(CCNC2=C(Cl)C(=O)N(Cc3ccccc3)C2=O)cc1OC`, the activation is 7.18%.

For `CC(C)Oc1cc(F)ccc1-c1cc(C(=O)Nc2ccc(F)cc2)[nH]n1`, the activation was 2.53%. As for `O=C(COC(=O)c1c2c(nc3ccccc13)CCCC2)c1ccc(Br)s1`, the activation is 0.2%. Next, `O=C(N/N=C/c1ccc(Cl)c(Cl)c1)c1ccc2nc[nH]c2c1`: 13.9%; `COc1ccc(S(=O)(=O)N2CCCC(C(=O)Nc3ccc(NC(=O)c4ccccn4)cc3)C2)cc1` (configuration not stated): 11%; `Cc1cccc(C)c1NC(=O)CNC(=O)C1CCCC1`: 6.49%.

Consider `COc1ccc(Cl)cc1NC(=O)CCS(=O)(=O)c1cc2c(cc1C)NC(=O)CO2`, for which the activation is 7.53%. Take `O=C(COC(=O)c1ccccc1SCC(=O)N1CCCC1)Nc1ccccc1OC(F)F`: the activation was 7.54%. Next, `O=C(N/N=C/c1ccc(OC(=O)c2ccccc2Cl)cc1)c1ccc(O)cc1`: 13.1%; `COC(=O)Cc1nnn2c1[C@H](C)[C@H](c1ccccc1[N+](=O)[O-])OCC2`: 1.8%; `Nc1nonc1-n1nnc(C(=O)N/N=C/c2c[nH]c3ccccc23)c1-c1ccccc1`: 2.36%. With `C=CCC[C@H](Cc1ccc(F)cc1)C(=O)OC[C@H](C)NC(=O)[C@H](CC=C)CC(=O)N(CCO)Cc1ccccc1`, the activation was 6.83%. Take `CC(=O)c1ccccc1OCc1ccc(C(=O)c2ccccc2)cc1`: the activation was 6.46%.

As for `O=C(NCCN1CCOCC1)c1ccc(/C=C2\Sc3ccccc3N(Cc3ccc(F)cc3)C2=O)cc1`, the activation is 12.4%. As to `C/C(=N\Nc1ncc(Cl)cc1Cl)c1ccc(S(=O)(=O)NCc2ccco2)cc1`, the activation was -4.54%.

`COc1ccc(-c2cc(C(=O)N(C)Cc3ccccc3)c3ccccc3n2)cc1`: the activation is 1.41%. With `O=C(NCCN1C(=O)S/C(=C\c2cccnc2)C1=O)c1ccc(S(=O)(=O)N2CCCC2)cc1`, the activation was 6.63%. Next, `O=S(=O)(c1cccs1)N1CCCc2nc(-c3ccc(Br)cc3)ccc21`: 0.43%; `Oc1ccccc1N1CCN(c2ncnc3sc(-c4ccccc4)cc23)CC1`: 2.9%.
